From PubChem BioAssay
POLI inh: qHTS for Inhibitors of Polymerase Iota; actives 1% (n = 390,000); DNA polymerase iota (Homo sapiens), Q9UNA4; Pol iota fluorescent replication assay, 10 min; Potency, µM (titrated, usually from 115 µM), inactives show top-dose activity, negative = inhibition, hits mostly inhibitors; also: potency is read from the fitted curve at half-maximal effect
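Pol iota at 10 nM preincubated 15 min with compounds at room temperature; reaction started with fluorescent substrate, 50 nM final. Fluorescence read kinetically at 0 and 10 min; buffer-only wells as negative control.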
FEN1 inh: qHTS Assay for the Inhibitors of Human Flap endonuclease 1 (FEN1). P39748. Recombinant FEN1 flap cleavage, fluorescence, 15 min. Potency, µM (highest dose often 114 µM), for inactives: top-dose activity change, negative = inhibition, usual class: inhibitors. actives 0.35% (n = 390,000). AID 588795, 2011; also: potency is read from the fitted curve at half-maximal effect; % is scaled to controls: 0 for no effect and ±100 for the full control effect; nearly all actives have a fitted effect of over 65% in size
Target sequence (P39748 whole entry, looked up): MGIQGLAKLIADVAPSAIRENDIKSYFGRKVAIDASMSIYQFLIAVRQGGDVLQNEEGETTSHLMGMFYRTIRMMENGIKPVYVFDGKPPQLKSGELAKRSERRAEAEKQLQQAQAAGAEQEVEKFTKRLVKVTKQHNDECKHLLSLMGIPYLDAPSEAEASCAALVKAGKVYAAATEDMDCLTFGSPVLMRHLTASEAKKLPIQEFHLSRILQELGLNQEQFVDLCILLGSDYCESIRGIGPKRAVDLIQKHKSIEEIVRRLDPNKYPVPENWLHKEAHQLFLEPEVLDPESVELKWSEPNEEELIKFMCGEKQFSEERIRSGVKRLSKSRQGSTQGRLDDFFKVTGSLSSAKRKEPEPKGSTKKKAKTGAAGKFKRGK
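FEN1 at 10 nM, compound pretreatment for 15 min (room temperature), 50 nM final substrate to initiate; endpoint reads at 0 and 15 min; DMSO-only plates used as vehicle background.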
Pol kappa inh-1: qHTS for Inhibitors of Polymerase Kappa; purified Pol kappa, fluorescent DNA synthesis assay, 10 min; Potency, µM (titrated, usually from 107 µM), inactives show at the highest dose activity, negative = inhibition, hits mostly inhibitors; actives 0.53% (n = 400,000); AID 588579, 2011; also: potency is read from the fitted curve at half-maximal effect; % is scaled to controls: 0 for no effect and ±100 for the full control effect
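50 nM final substrate added after 15 min RT preincubation of 10 nM Pol kappa with compound; fluorescence read at 0 and 10 min.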
Pol beta inh-1: qHTS Assay for Inhibitors of DNA Polymerase Beta; P06746; Pol beta primer extension/strand displacement, fluorescence kinetic; Potency, µM (top dose mostly 114 µM), without a hit: top-dose activity change, negative = inhibition, most hits filed as inhibitors; actives 1.3% (n = 340,000); also: potency is read from the fitted curve at half-maximal effect; % is scaled to controls: 0 for no effect and ±100 for the full control effect
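Kinetic readout of DNA synthesis with strand displacement by Pol beta. Compound and 10 nM enzyme sit 15 min at room temperature; 50 nM substrate starts the reaction, read immediately and at 10 min.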
Pol eta inh-1: qHTS for Inhibitors of Polymerase Eta | actives 1.2% (n = 390,000) | DNA polymerase eta (Homo sapiens), Q9Y253 | Potency, µM (titrated, usually from 114 µM), for the others: at the top dose activity change, negative = inhibition, usual class: inhibitors | recombinant Pol eta, fluorescent DNA replication assay; also: potency is read from the fitted curve at half-maximal effect; % is scaled to controls: 0 for no effect and ±100 for the full control effect
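Pol eta (10 nM) was preincubated with compounds for 15 min at room temperature, after which fluorescent replication substrate (50 nM final) was added to start the reaction. Fluorescence was read kinetically at 0 and 10 min.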
PI5P4Ka inh: qHTS for Inhibitors of phosphatidylinositol 5-phosphate 4-kinase (PI5P4K); Phosphatidylinositol 5-phosphate 4-kinase type-2 alpha (Homo sapiens), P48426; PI5P4Kalpha enzyme, ADP-Glo luminescence, 60 min; stronger effect = lower value; max response, %; actives 1.2% (n = 330,000); active = max response of -50% or lower; inconclusive = between -30% and -50%; inactive = -30% or higher; also: value at the top dose of about 77 µM; % is scaled to controls: 0 for no effect and ±100 for the full control effect
Target sequence (P48426 whole entry, looked up): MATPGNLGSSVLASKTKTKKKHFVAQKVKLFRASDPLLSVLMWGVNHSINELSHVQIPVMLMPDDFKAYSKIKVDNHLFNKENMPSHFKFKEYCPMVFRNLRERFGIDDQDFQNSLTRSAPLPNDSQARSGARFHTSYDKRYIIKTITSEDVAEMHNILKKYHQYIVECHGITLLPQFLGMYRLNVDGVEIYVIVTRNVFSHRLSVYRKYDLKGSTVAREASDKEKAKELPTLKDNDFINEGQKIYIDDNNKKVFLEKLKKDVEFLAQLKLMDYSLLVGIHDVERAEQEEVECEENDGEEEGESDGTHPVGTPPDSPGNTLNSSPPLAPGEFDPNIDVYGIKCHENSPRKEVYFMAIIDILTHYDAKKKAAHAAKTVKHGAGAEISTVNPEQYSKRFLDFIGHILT
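Reactions run in 0.038 M HEPES pH 7.4, 0.28 mM EGTA, 0.1% CHAPS and 5% DMSO, with PI5P4Kalpha, substrate, compound and 5 microM ATP final, one hour at room temperature. Readout is ADP-Glo luminescence.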
Pol beta inh-2: Inhibitors of DNA Polymerase Beta: Hit validation | shares compounds with Pol beta inh-1 | Pol beta primer extension/strand displacement, fluorescence kinetic | Potency, µM, hits mostly inhibitors | actives 87% (n = 250); calls by dose curve; also: potency is read from the fitted curve at half-maximal effect
Klenow inh: Inhibitors of DNA Polymerase Beta: Hit Validation in Klenow Fragment Assay. shares compounds with Pol beta inh-1. 250 tested, under 10 active. Klenow exo- polymerase counter-screen, fluorescent DNA substrate. AID 540300, 2011. activity change, negative = inhibition, % at 57.1 µM
HIV RT inh: Inhibitors of DNA Polymerase Beta: Hit Validation in HIV-RT Assay; HIV-1 RT polymerase activity, counter-screen; shares compounds with Pol beta inh-1; 250 tested, under 10 active; activity % (negative = inhibition, positive = activation), % at 57.1 µM
POLB inh gel: Inhibitors of DNA Polymerase Beta: Hit Validation in Radiolabeled Extension Assay; shares compounds with Pol beta inh-1; radiolabeled primer extension gel assay, phosphorimager; inhibition, % at 10 µM; actives 91% (n = 110); AID 540325, 2011;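 active = inhibition at 10 µM of 30% or more; inconclusive = no clear call, values can overlap the other calls; inactive = inhibition at 10 µM under 30%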
BAZ2B confirm: qHTS Assay for Inhibitors of BAZ2B: Hit Validation. actives 100% (n = 25). Potency, µM, hits mostly inhibitors. shares compounds with Pol kappa inh-1. AlphaScreen BAZ2B / biotin-H3K14Ac peptide displacement; calls by dose curve
AlphaScreen ctr: qHTS Assay for Inhibitors of BAZ2B: Hit Validation in AlphaScreen Counterscreen | 25 tested, under 10 active | Potency, µM (highest dose often 57.1 µM), for inactives: at the top dose activity change, negative = inhibition, hits mostly inhibitors | AlphaScreen biotin-His6 peptide bead counterscreen, signal decrease | shares compounds with Pol kappa inh-1;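 active = clear concentration-dependent signal drop in the bead assay lacking the target, so a primary-screen artifact; inconclusive = weak, partial or single-dose response; inactive = no response, so a real primary hit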
PGK validate: qHTS for inhibitors of Phosphogylcerate Kinase: Hit Validation Screen; shares compounds with Pol kappa inh-1; TbPGK coupled GAPDH assay, Kinase-Glo luminescence; Potency, µM (titrated, usually from 57.5 µM), for inactives: at the highest dose activity change, negative = inhibition, hits mostly inhibitors; actives 79% (n = 500); AID 686980, 2013; also: potency is read from the fitted curve at half-maximal effect; % is scaled to controls: 0 for no effect and ±100 for the full control effect; nearly all actives have a fitted effect of over 65% in size
Pol iota confirm: qHTS for Inhibitors of Polymerase Iota: Confirmatory Assay for Cherry-picked Compounds. shares compounds with Pol kappa inh-1. Pol iota primer extension, TAMRA/BHQ fluorescence. Potency, µM, usual class: inhibitors. actives 77% (n = 1,500); also: potency is read from the fitted curve at half-maximal effect
Pol kappa inh-2: qHTS for Inhibitors of Polymerase Kappa: Confirmatory Assay for Cherry-picked Compounds; shares compounds with Pol eta inh-1; purified Pol-kappa, fluorescent strand-displacement substrate; Potency, µM, hits mostly inhibitors; actives 76% (n = 920); also: potency is read from the fitted curve at half-maximal effect
Pol eta inh-2: qHTS for Inhibitors of Polymerase Eta: Confirmatory Assay for Cherry-picked Compounds | shares compounds with Pol eta inh-1 | Pol eta primer extension, TAMRA/BHQ fluorescence, 10 min | Potency, µM, usual class: inhibitors | actives 64% (n = 2,600) | AID 720502, 2013; also: potency is read from the fitted curve at half-maximal effect
The depositor's hits bear a star; ? = inconclusive; . = no result given; [ ] = remark or other dose. In the library only some 2.8% were active in any assay of this set; here they are far more common. Unless noted, calls follow the shape of the dose curve; as a rule, active = well fitted curve in the direction sought with a large enough effect; inconclusive = small, poorly fitted or top-dose-only effect, or another doubt; inactive = no such curve, though single readings can be large; an effect the other way counts as inactive or inconclusive.

SMILES	POLI inh	FEN1 inh	Pol kappa inh-1	Pol beta inh-1	Pol eta inh-1	PI5P4Ka inh	others
CCN(CC)c1ccc(C=C2C(=O)NC(=S)NC2=O)cc1	13.3%	?	6.9%	2.0%	-6.6%	-62.5*
COc1ccc(N2C(=O)/C(=C/c3cc(C)n(-c4ccc(C)cn4)c3C)C(=O)NC2=S)c(OC)c1	0.9%	-5.1%	0.0%	1.1%	?	?
O=C(COC(=O)c1c2c(nc3ccccc13)/C(=C/c1ccco1)CC2)NC1CCCC1	12.6µM*	-16.9%	31.6µM*	3.16µM*	3.55µM*	-71.1*	Pol beta inh-2=25.1*;Klenow inh=-28.4;HIV RT inh=-5.2;POLB inh gel=98.8*;BAZ2B confirm=7.08*;AlphaScreen ctr=?;Pol iota confirm=13.4*;Pol kappa inh-2=11.9*;Pol eta inh-2=16.9*
Cc1cc(Oc2cc(NN3CCCCC3)c([N+](=O)[O-])cc2[N+](=O)[O-])ccc1[N+](=O)[O-]	?	-2.7%	-21.0%	39.8µM*	-10.9%	?
O=C1NC(=O)C(=Cc2ccc(-c3ccc(Cl)cc3)o2)C(=O)N1	11.2µM*	17.8µM*	-3.7%	43.3%	79.4µM*	-18.7
CCOC(=O)N1CCN(/[N+]([O-])=N/Oc2ccc([N+](=O)[O-])cc2[N+](=O)[O-])CC1C (centres undefined)	?	-31.5%	-0.8%	.	.	.
CCC(=O)Nc1cc(C(=O)O)ccc1S(=O)(=O)c1ccc(C)cc1	?	?	?	10µM*	5.62µM*	-6.4	Pol beta inh-2=28.2*;Klenow inh=-26.4;HIV RT inh=-14.2;Pol iota confirm=59.7*;Pol eta inh-2=19*
COc1ccccc1NC(=O)c1oc2ccccc2c1NC(=O)COc1cccc(C)c1	29.5%	-1.1%	3.1%	32.7%	-8.1%	.
CCCCNC(=O)/C(C#N)=c1\s/c(=C\c2ccccc2OC(F)F)c(=O)n1CCCOC	31.5%	-4.0%	-2.3%	34.2%	-8.1%	7.4
CNC(C)[C@@H](O)c1ccc(O)cc1 (some centres undefined)	.	.	6.6%[19.4 µM]	.	.	.
O=C1NC(=O)N(c2ccccc2F)C(=O)/C1=C/c1ccc(Oc2ccc([N+](=O)[O-])cn2)cc1	-16.9%	-31.2%	-32.9%	-3.3%	-13.0%	-52.4*
CCOc1ccc(CCNC(=O)c2cc3c(-c4cccc(OC)c4)nn(C)c3s2)cc1OCC	-15.7%	-19.5%	?	4.5%	-18.8%	.
C=C(C)C(=O)Nc1cccc(C2=NOC3(C2)C[C@H](C(N)=O)N(C(=O)/C=C/C)C3)c1 (some centres undefined)	?	9.3%	?	5.01µM*	8.91µM*	-11.2	Pol beta inh-2=7.08*;Klenow inh=2.7;HIV RT inh=9.0;BAZ2B confirm=7.08*;AlphaScreen ctr=-6.6%;Pol iota confirm=?;Pol eta inh-2=19*
COCCCn1c(N)c(C(=O)OCCOC)c2nc3ccccc3nc21	36.1%	-0.9%	-5.7%	1.1%	-4.2%	4.5
N#CC1=C(N)Oc2n[nH]c(-c3cccs3)c2C1c1ccsc1 (centres undefined)	-5.1%	9.0%	-15.9%	?	?	-56.1*
COc1ccc(OC)c(N2C(=O)/C(=C/c3ccco3)C(=O)NC2=S)c1	?	8.91µM*	3.55µM*	?	0.708µM*	-86.4*
N#CC1=C(N)Oc2c(c(=O)sc3ccccc23)C1c1ccncc1 (centres undefined)	30.3%	2.1%	-1.4%	38.1%	-13.5%	?
C[C@H](N)C(=O)NCC(=O)N[C@H]1CSSC[C@@H](C(=O)O)NC(=O)[C@H](CO)NC(=O)[C@H]([C@@H](C)O)NC(=O)[C@H](Cc2ccccc2)NC(=O)[C@H]([C@@H](C)O)NC(=O)[C@H](CCCCN)NC(=O)[C@H](Cc2c[nH]c3ccccc23)NC(=O)[C@H](Cc2ccccc2)NC(=O)[C@H](Cc2ccccc2)NC(=O)[C@H](CC(N)=O)NC(=O)[C@H](CCCCN)NC1=O	.	.	5.2%[60.1 µM]	.	.	.
COC(=O)C1=C(C)N(Cc2ccco2)C(=O)/C1=C\c1ccc(N(C)C)cc1	14.6%	3.1%	?	29.8%	-15.4%	2.0
Cc1c(C=C2C(=O)NC(=O)NC2=O)c(=O)n(-c2ccccc2)n1C	162.1%	-2.7%	-21.2%	-13.2%	-15.5%	-18.2
CC(C)=CCCN1CCC(NC(=O)C(O)(c2ccccc2)C2CCCC2)CC1 (centres undefined)	.	.	-4.3%[60.1 µM]	.	.	.
COc1ccc(/C=C2\C(=O)NC(=S)N(C)C2=O)cc1C	?	50.1µM*	50.1µM*	30.3%	2.82µM*	-57.3*	PGK validate=4.11µM*
COc1ccc(CCn2c(O)c(/C=N/NC(=O)c3ccncc3)c(=O)[nH]c2=O)cc1OC	-6.5%	-6.5%	-19.2%	24.2%	-13.3%	-82.4*
